# Source: PubChem (Broad Institute)
# C diff growth: blocks growth of Clostridium difficile. growth activity, negative = inhibition, % at 16 µg/mL (by protocol). hit rate 0.25% among 86,000. Clostridium difficile clinical isolate growth, OD600, 24 h; active compounds read low;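 active = mean growth activity at or below -80% and every replicate also at or below -80%; inconclusive = mean at or below -80% but some replicate above -80%; inactive = mean growth activity above -80%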;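 also: 0% = DMSO wells and -100% = levofloxacin 16 µg/mL wells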
# Pf Dd2 growth: inhibitors of Plasmodium falciparum Dd2 growth; P. falciparum Dd2 growth, SYBR Green, 72 h; active compounds read low; activity change, % at 10 µM; hit rate 2.3% among 94,000; in the data active = activity change below about -80%; inconclusive = no clear call, values can overlap the other calls
# T cruzi growth-1: blocks T. cruzi growth in NIH3T3 culture; hit rate 5.9% among 77,000; inhibition, % at 8.34 µM; AID 624255; T. cruzi beta-gal in NIH3T3, GalScreen luminescence, 90 h;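 active = mean inhibition above about 93%, with at least 55% of replicates each passing it, limit read from the data, passing the limit was not always enough; inconclusive = only one of those two conditions holds; inactive = neither condition holds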
# T cruzi growth-2: inhibitors of T. cruzi proliferation. shares compounds with T cruzi growth-1. AID 651739. inhibition, % at 8.35 µM. hit rate 72% among 5,600. T. cruzi beta-gal in NIH3T3, GalScreen luminescence, 90 h;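 active = mean replicate inhibition above about 95% and at least 55% of replicates individually reaching it, limit read from the data; inconclusive = only one of the two criteria is met; inactive = neither criterion is met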
# T cruzi growth-3: blocks T. cruzi growth in NIH3T3 host cells | shares compounds with T cruzi growth-1 | T. cruzi beta-gal in NIH3T3, GalScreen luminescence, 90 h | inhibition, % at 2.09 µM | hit rate 21% among 5,600;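 active = mean inhibition above about 95%, with at least 55% of replicates also reaching it, limit read from the data; inconclusive = meets just one of the two conditions; inactive = meets neither condition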;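 also: plate controls were neutral control median for no effect and positive control median for full effect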
# NIH3T3 tox: NIH/3T3 (mouse) viability loss | AID 651742 | hit rate 14% among 5,600 | NIH/3T3 viability, CellTiter-Glo ATP luminescence, 90 h | cytotoxicity (signal decrease), % at 8.35 µM | shares compounds with T cruzi growth-1;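 active = mean signal decrease across replicates above about 35% based on untreated-well scatter, with enough replicates individually passing, limit read from the data; inconclusive = no rule stated though some were filed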;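 also: 0% = median of neutral control wells and 100% = median of positive control wells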
# 3T3 cytotox 2: kills mouse NIH/3T3 fibroblasts; shares compounds with T cruzi growth-1; NIH/3T3 viability, CellTiter-Glo ATP luminescence, 90 h; inhibition, % at 24.9 µM; hit rate 56% among 5,600; AID 651744;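 active = mean loss of cell viability signal at or above a set limit, and enough replicates individually reaching it; inconclusive = meets only the mean limit or only the replicate share; inactive = meets neither condition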;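 also: 0% = median of neutral control wells and 100% = median of positive control wells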
# An asterisk follows results filed as active; ? = inconclusive; / = not tested or not shown. Most compounds without a hit are left out; they make up all but 6.7% or so of the library.
SMILES,C diff growth,Pf Dd2 growth,T cruzi growth-1,T cruzi growth-2,T cruzi growth-3,NIH3T3 tox,3T3 cytotox 2
C[C@@H]1CCCCO[C@H](CN(C)Cc2ccccc2)[C@@H](C)CN([C@@H](C)CO)C(=O)c2cc(NS(=O)(=O)c3ccccc3)ccc2O1,/,-40.6,-68.0,/,/,/,/
C[C@H]1CN([C@@H](C)CO)C(=O)c2cccc(NC(=O)c3nc4ccccc4s3)c2O[C@@H]1CN(C)C(=O)Nc1cccc2ccccc12,/,-75.9,14.1,/,/,/,/
CCS(=O)(=O)NCC[C@H]1CC[C@H](NC(=O)C2CCC2)[C@H](CO)O1,-0.6,12.4,/,/,/,/,/
N#C[C@H]1[C@H](c2ccc(C3=CCCC3)cc2)[C@@H](CO)N1c1nc(-c2ccccc2)cs1,16.8,-1.5,57.8,/,/,/,/
CO[C@@H](CN(C)S(=O)(=O)c1ccc(F)cc1)[C@@H](C)CN(Cc1ccccc1Cl)[C@H](C)CO,/,-39.3,107.2*,72.1,-4.6,-2.6,?
C[C@@H]1CCCCO[C@@H](CN(C)Cc2ccc(C(F)(F)F)cc2)[C@@H](C)CN([C@H](C)CO)C(=O)c2cc(NC(=O)CCC(F)(F)F)ccc2O1,5.6,-30.8,51.5,/,/,/,/
COc1ccc(NC(=O)Nc2ccc3c(c2)C(=O)N([C@@H](C)CO)C[C@@H](C)[C@H](CN(C)Cc2ccccc2)OCCCC[C@H](C)O3)cc1,0.8,-39.0,100.0*,110.3*,42.4,9.0,35.3*
C[C@@H]1CN([C@@H](C)CO)C(=O)c2cc(NC(=O)Nc3ccc(F)cc3)ccc2O[C@@H](C)CCCCO[C@H]1CN(C)CC1CCCCC1,7.0,-77.6,114.9*,92.3,78.3,8.7,104.0*
C[C@@H]1CN([C@@H](C)CO)C(=O)c2cccc(NC(=O)c3nc4ccccc4s3)c2O[C@@H]1CN(C)Cc1ccc(Oc2ccccc2)cc1,7.5,-76.4,69.7,/,/,/,/
C[C@@H]1CN([C@H](C)CO)C(=O)c2cccc(NS(=O)(=O)c3ccc(F)cc3)c2O[C@H]1CN(C)S(=O)(=O)c1ccc(F)cc1,-9.2,27.2,-6.4,/,/,/,/
C[C@H]1CN([C@@H](C)CO)C(=O)c2cccc(NC(=O)c3nc4ccccc4s3)c2O[C@H]1CN(C)C(=O)Nc1cccc2ccccc12,/,-27.3,74.4,/,/,/,/
Cc1noc(C)c1S(=O)(=O)Nc1ccc2c(c1)CC(=O)N([C@H](C)CO)C[C@@H](C)[C@@H](CN(C)Cc1ccc(Oc3ccccc3)cc1)O2,30.8,1.7,65.8,/,/,/,/
CC(C)CC#Cc1ccc([C@H]2[C@H]3CN(C(=O)NC4CCCC4)CCCCN3[C@H]2CO)cc1,7.6,-5.7,?,109.9*,50.7,8.6,104.2*
C[C@@H]1CN([C@@H](C)CO)C(=O)c2cc(NC(=O)Cc3cn(C)c4ccccc34)ccc2O[C@H]1CN(C)Cc1ccc(Cl)c(Cl)c1,/,-43.4,?,104.7*,54.2,12.8,5.7
CN1c2ccc(-c3ccccc3F)cc2[C@H]2[C@H](CCN2S(=O)(=O)c2ccc(F)cc2)[C@@H]1CO,4.2,1.8,113.3*,98.8*,98.3*,18.9,79.8*
C[C@H](CO)N1C[C@H](C)[C@H](CN(C)Cc2ccc(-c3ccccc3)cc2)Oc2ccc(NS(=O)(=O)c3cccs3)cc2C1=O,8.5,-11.4,55.6,/,/,/,/
C[C@@H]1CN([C@H](C)CO)C(=O)c2cc(C3=CCCC3)cnc2O[C@@H]1CN(C)C(=O)Nc1ccc(C(F)(F)F)cc1,21.0,-3.7,111.2*,107.1*,84.0,?,104.1*
C[C@@H]1CCCCO[C@@H](CN(C)Cc2ccc(Cl)c(Cl)c2)[C@@H](C)CN([C@@H](C)CO)C(=O)c2cc(NC(=O)C3CCCCC3)ccc2O1,8.6,-44.9,94.4,/,/,/,/
CN(C)C(=O)C[C@@H]1CC[C@H](NC(=O)C2CC2)[C@@H](CO)O1,2.5,/,/,/,/,/,/
C[C@@H]1CN([C@@H](C)CO)S(=O)(=O)c2ccc(C3=CCCC3)cc2O[C@@H]1CN(C)Cc1ccccc1,1.3,8.9,107.5*,?,68.4,32.6,105.6*
C[C@H](CO)N1C[C@H](C)[C@H](CN(C)Cc2ccncc2)Oc2cc(-c3ccccc3F)ccc2S1(=O)=O,2.3,8.8,106.0*,93.0,90.9,59.1*,76.4*
